Compound activity as filed in PubChem BioAssay.
VACV Venus inh – inhibitors of vaccinia virus (Venus reporter). Potency, µM (series often up to 36.5 µM), usual class: inhibitors. Vaccinia virus Venus reporter expression, fluorescence. 330,000 tested, 0.46% active; calls by dose curve; tested in A549 cells; note: nearly all actives have a fitted effect of over 30% in size
Pf growth 48h – inhibits P. falciparum growth in the first generation, 48 h; P. falciparum luciferase growth in erythrocytes, 48 h; Potency, µM (titrated, usually from 28.7 µM), hits mostly inhibitors; 310,000 tested, 5.9% active; AID 504832
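Growth was read as firefly luciferase luminescence after a 48 h, 37 C, 5% CO2 exposure of compounds to reporter-bearing P. falciparum cultures (0.1% parasitemia, 2% hematocrit final) in Albumax-supplemented RPMI 1640.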
Pf growth 96h – P. falciparum growth inhibition at 96 hour, primary screen for plastid delayed-death inhibitors; P. falciparum luciferase reporter growth, 96 h; Potency, µM (doses to about 28.7 µM), actives largely listed as inhibitors; 320,000 tested, 6.9% active; AID 504834
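P. falciparum expressing integrated firefly luciferase, in erythrocytes at 2% hematocrit, 0.05% parasitemia, incubated with compounds 96 h at 37 C, 5% CO2. Growth inhibition read as loss of luminescence; two-generation exposure targets delayed-death apicoplast inhibitors.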
AMA1-RON2 inh – AMA1-RON2 (P. falciparum) interaction inhibition; AlphaScreen AMA1-biotinylated RON2 peptide binding; Potency, µM (doses to about 58.2 µM), actives largely listed as inhibitors; 360,000 tested, 0.2% active; AID 720542; note: nearly all actives have a fitted effect of over 45% in size
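AMA1 (3D7) with his tag at 25 nM final met compounds first, then biotinylated RON2 peptide at 25 nM; detection used donor plus acceptor beads, 10 µg/mL apiece, read by AlphaScreen after 30 min at room temperature.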
Vaccinia mCherry – vaccinia inhibition (mCherry reporter); Vaccinia virus mCherry reporter infection, fluorescence; AID 720579; 310,000 tested, 0.63% active; Potency, µM (series often up to 36.5 µM), most hits filed as inhibitors; calls by dose curve; tested in A549 cells; note: nearly all actives have a fitted effect of over 35% in size
A number is an active result; - = inactive; ? = inconclusive; . = no result given. Most compounds without a hit are left out; they make up all but 8.7% or so of the library. Unless noted, calls come from the whole dose curve; as a rule, active = well fitted curve in the direction sought with a large enough effect; inconclusive = small, poorly fitted or top-dose-only effect, or another doubt; inactive = no such curve, though single readings can be large; an effect the other way counts as inactive or inconclusive.

SMILES	VACV Venus inh	Pf growth 48h	Pf growth 96h	AMA1-RON2 inh	Vaccinia mCherry
CCN(CC)S(=O)(=O)c1ccc(S(=O)(=O)Nc2cc3c(cc2C(C)=O)OCO3)cc1	-	?	12µM	-	?
Cc1ccc2c(c1)c1c(c(=O)n(-c3ccccc3)c(=O)n1Cc1ccccc1C)n2C	-	.	.	.	?
C=C1C[C@H]2[C@@H]3C=C(C)C4=CC(=O)CC[C@]4(C)[C@H]3CC[C@]2(C)[C@@]1(OC(C)=O)C(C)=O	-	9.3µM	?	-	-
O=C1C=C(N2CCCCC2)c2ccccc2C1=O	?	.	.	-	?
CCCC(c1nnnn1CC1CCCO1)N1CCN(c2nc3ccccc3s2)CC1 (stereo not given)	-	12µM	-	-	-
Oc1ccc(C(c2nnnn2C2CCCC2)N2CCc3ccccc3C2)cc1 (stereo not given)	-	?	.	-	-
Nc1ccc(-c2nc3c(Cl)cc(N)cc3[nH]2)cc1	-	?	9.3µM	-	-
COC(=O)C1=C(C)N(Cc2ccccc2)C(=NCc2cccc(Cl)c2)N[C@H]1c1ccccc1	?	-	?	-	-
CN(C)c1ccc(C=Cc2ccnc3c(O)cccc23)cc1	?	.	.	-	?
CCC(C)NC(=O)c1sc2nc(C)c(C(=O)Nc3ccc(C)cc3C)c(-c3ccc(Br)cc3)c2c1N (stereo not given)	-	.	.	.	-
COc1cc2c3c(c1)c(N=NC(N)=S)c(O)n3C(C)(C)C=C2C	?	10µM	6.6µM	-	?
COc1ccc(C)cc1N=Nc1ccc(O)c2ncccc12	.	2.62µM	?	-	.
COc1ccc(NC(=O)C2CCCCN2S(=O)(=O)c2ccc(F)cc2)cc1 (stereo not given)	-	-	0.59µM	-	-
CCCCOc1cccc(C(=O)N(Cc2ccc(Cl)cc2)C2CCS(=O)(=O)C2)c1 (stereo not given)	-	.	.	.	-
COCCCNC(=O)C1CC(=O)N(C2CCCC2)C1 (stereo not given)	-	-	10.4µM	-	-
COc1cccc(C2c3[nH]c4ccccc4c3C[C@H]3C(=O)N(C)CC(=O)N23)c1 (stereo not given in full)	.	7.4µM	7.4µM	-	.
COc1ccccc1C(=O)N/C(=C\c1cn(S(=O)(=O)N(C)C)c2ccccc12)C(=O)NCCCn1ccnc1	-	.	.	.	-
CCOC(=O)Cc1cnc(NC(=O)CSc2nc(C)cc(C)n2)s1	-	-	10µM	-	-
Cc1sc2ncnc(Sc3ccccc3C(=O)Nc3ccc(Br)cc3)c2c1C	-	9.3µM	6.6µM	-	-
CCCN1CC(=O)N2C(c3ccccc3)c3[nH]c4ccccc4c3C[C@H]2C1=O (stereo not given in full)	-	2.3µM	?	-	-
Cc1cccc(C(=O)NNc2ncnc3c2cnn3-c2ccc(C)cc2C)c1	-	.	.	.	-
CN(C)CCCN1c2ccccc2Sc2ccccc21	-	?	?	-	?
CC1NC(C)(C)Cc2c1ccc1ccccc21 (stereo not given)	-	-	-	-	-
COc1ccc(NC(=O)c2csnn2)cc1Cl	-	.	.	.	-
CCOC(=O)c1c(C)nc2sc3c(=O)n(-c4ccc(C(C)=O)cc4)nnc3c2c1-c1ccc(Cl)cc1	-	-	-	-	.
SMILES	VACV Venus inh	Pf growth 48h	Pf growth 96h	AMA1-RON2 inh	Vaccinia mCherry
O=C(OC(c1ccccc1)c1nccc2ccccc12)c1cc([N+](=O)[O-])cc([N+](=O)[O-])c1 (stereo not given)	-	-	10µM	-	-
CCOc1ccc(CCNC(=O)COC(=O)c2ccc(OC(C)C)cc2)cc1OCC	-	11.7µM	?	-	-
COc1ccc(Cl)cc1N(C)C(=O)Cc1noc2ccc(C)cc12	-	.	.	.	-
Nc1ccc(/C=C/c2ccnc3ccccc23)c(N)c1	-	.	.	.	-
O=C(Nc1ccc(Cl)cc1)/C(=C/c1ccc([N+](=O)[O-])cc1)c1nc2ccccc2s1	.	2.1µM	1.5µM	.	.
COc1ccc(OC)c(CCNC(=O)c2cnn(-c3ccccc3Cl)c2C2CCN(C(=O)OC(C)(C)C)CC2)c1	-	.	.	.	-
Cc1ccc(-c2nnc(Nc3ccc(CC(N)=O)cc3)c3ccccc23)cc1S(=O)(=O)NCC1CCCO1 (stereo not given)	-	0.83µM	?	-	-
CCc1nc2scc(-c3cccs3)c2c(=O)o1	-	-	?	-	.
